# Out of some 310,000 compounds screened, about 14,000 (4.5%) showed an effect of 50% or more. The effect is printed as a negative number. The full list was thinned out, with strong results kept by preference.
# Target: human ether-à-go-go-related gene (hERG) potassium channel (human, UniProt Q12809)
# Test: primary screen, population patch clamp on CHO cells stably expressing hERG; higher = less effect of the substance
# 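Note: peak tail current of the secondary pulse compared with the same well before compound.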
# Sequence of human ether-à-go-go-related gene (hERG) potassium channel (Q12809 whole entry, looked up): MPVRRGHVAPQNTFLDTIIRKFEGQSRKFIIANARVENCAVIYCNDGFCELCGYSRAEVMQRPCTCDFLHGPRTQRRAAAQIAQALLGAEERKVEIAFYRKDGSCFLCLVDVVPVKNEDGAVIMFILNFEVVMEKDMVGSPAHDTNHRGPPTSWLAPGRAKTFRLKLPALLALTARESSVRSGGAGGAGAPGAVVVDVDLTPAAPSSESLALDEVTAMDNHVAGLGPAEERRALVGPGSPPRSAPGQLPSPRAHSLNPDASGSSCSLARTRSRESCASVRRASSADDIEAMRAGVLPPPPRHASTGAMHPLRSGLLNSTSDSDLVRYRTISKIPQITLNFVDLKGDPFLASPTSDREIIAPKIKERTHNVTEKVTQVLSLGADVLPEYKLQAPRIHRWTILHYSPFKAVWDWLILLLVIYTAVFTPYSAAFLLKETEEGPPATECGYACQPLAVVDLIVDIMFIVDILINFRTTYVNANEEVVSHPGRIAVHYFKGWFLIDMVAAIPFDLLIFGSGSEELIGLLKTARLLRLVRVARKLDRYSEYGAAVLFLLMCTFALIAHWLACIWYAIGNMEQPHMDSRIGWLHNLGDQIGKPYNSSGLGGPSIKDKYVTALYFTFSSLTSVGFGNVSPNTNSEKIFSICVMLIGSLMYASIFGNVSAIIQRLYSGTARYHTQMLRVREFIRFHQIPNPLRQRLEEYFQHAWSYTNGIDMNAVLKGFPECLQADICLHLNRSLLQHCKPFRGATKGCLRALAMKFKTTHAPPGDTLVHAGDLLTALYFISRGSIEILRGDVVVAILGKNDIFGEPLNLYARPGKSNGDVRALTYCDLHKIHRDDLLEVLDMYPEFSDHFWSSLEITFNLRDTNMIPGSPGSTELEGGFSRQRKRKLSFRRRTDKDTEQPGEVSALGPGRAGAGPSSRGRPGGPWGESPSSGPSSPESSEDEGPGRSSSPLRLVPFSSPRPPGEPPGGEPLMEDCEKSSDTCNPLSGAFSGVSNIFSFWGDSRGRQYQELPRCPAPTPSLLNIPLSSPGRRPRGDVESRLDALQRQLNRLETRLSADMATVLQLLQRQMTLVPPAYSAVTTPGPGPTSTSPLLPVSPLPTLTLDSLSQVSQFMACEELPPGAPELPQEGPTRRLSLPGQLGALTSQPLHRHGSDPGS
row,Structure (SMILES),"hERG current change (%, negative = inhibition) at 10uM"
1,CS(=O)(=O)Nc1ccc(C2=NN(S(C)(=O)=O)C(c3cccs3)C2)cc1 (centres unmarked),-49%
2,Cn1nc(C(F)(F)F)c(-c2cccc(C(F)(F)F)c2)c1NC(=O)c1cccnc1,-6.76%
3,CCN(CC)CCN1c2ccccc2Sc2ccccc21.O=C(O)C(=O)O,-41.3%
4,c1cn(-c2ccc(-c3ccnc4ncnn34)cc2)cn1,-27.2%
5,CC(C)(C)[C@@H]1C=C(C(=O)N2CCN(Cc3ccc4c(c3)OCO4)CC2)O[C@H](OCc2ccc(CO)cc2)C1,-35%
6,CC(C)(C)C(=O)NCCCNc1ccc([N+](=O)[O-])cc1,-24.7%
7,CN(Cc1cnccn1)Cc1nc(Cc2ccccc2F)no1,-0.154%
8,O=C(CCc1nnc(Cc2cccc(C(F)(F)F)c2)o1)NC1CC1,32.2%
9,Cl.OC(COc1ccc(Cl)c2ccccc12)CN1CCN(c2ccccn2)CC1 (centres unmarked),-21.9%
10,Cc1ccc2cc3cc(C(=O)NCCN4CCOCC4)oc3nc2c1,-14.5%
11,O=C1c2cccnc2C(Nc2ccc(S(=O)(=O)N3CCCCCC3)cc2)N1Cc1ccccc1 (centres unmarked),-9.79%
12,CC1CCN(c2ccccc2NC(=O)c2cc([N+](=O)[O-])ccc2N2CCOCC2)CC1,-2.63%
13,COc1ccc(N2CCN(S(=O)(=O)c3ccc4c(c3)CCCC4)CC2)c([N+](=O)[O-])c1,6.51%
14,O=C(CC1C(=O)NCCN1Cc1cccc(C(F)(F)F)c1)NCCc1cnccn1 (centres unmarked),7.22%
15,COCCNC(=O)C1CC2Cn3c(nc4cc5ccccc5cc43)C2N1C (centres unmarked),-3.93%
16,CCO.N#Cc1c(SC(C(=O)O)c2ccccc2)nc2c(c1-c1cccs1)CCCC2 (centres unmarked),25.2%
17,CN(C)S(=O)(=O)c1cccc(COC(=O)c2cc([N+](=O)[O-])ccc2N2CCOCC2)c1,-52.7%
18,COc1ccc2c(c1)c(=O)c(C(=O)c1ccccc1)cn2Cc1ccccc1,-71.8%
19,CCCNC(=O)CS(=O)(=O)Cc1nc(-c2cccc(OC)c2)oc1C,-70%
20,CC(C)n1cc(CN2CCC(Oc3ccc(C(=O)N4CCCC4)cc3)CC2)cn1,-9.96%
21,COc1ccccc1-n1c(=O)c2c3c(sc2n2c(=S)[nH]nc12)CCC3,21.1%

row,Structure (SMILES),"hERG current change (%, negative = inhibition) at 10uM"
1,CCc1ccc(N2CC(C(=O)N3CCN(c4ccccn4)CC3)CC2=O)cc1 (centres unmarked),-24.3%
2,O=C(CC1C(=O)NCCN1Cc1ccccc1C(F)(F)F)NCCN1CCCCC1=O (centres unmarked),16.9%
3,CCOC(=O)C1CCN(CCCSc2ccc(C)cc2)CC1.Cl,-71%
4,Cc1ncc(CN2CCC(n3nccc3NC(=O)c3ccccc3)CC2)s1,-19%
5,COc1ccc(CNC(=O)CN2C(=O)C3C4C=CC(C4)C3C2=O)cc1 (centres unmarked),19.2%
6,CN(CC(=O)Nc1ccccc1Cl)C(=O)COC(=O)c1ccc(Cl)nc1,4.99%
7,c1coc(C2Nc3ccccc3C3OCCC23)c1 (centres unmarked),6.63%
8,CC(=O)N1CCN(C2=Nc3cccc4cccc2c34)CC1,-46%
9,COc1cc2nc(CN(CCC(C)C)Cc3nc4cc(OC)c(OC)cc4c(=O)[nH]3)[nH]c(=O)c2cc1OC,-2.68%
10,Cc1ccc2c(c1)C1CN(C)CCC1N2C(=S)NC(=O)c1ccc(Cl)cc1Cl (centres unmarked),-71%
11,Cc1cccc(C(=O)N2CCN(Cc3nc4sc5c(c4c(=O)[nH]3)CCCC5)CC2)c1,-58.4%
12,N#Cc1cc(Nc2c(N)nc[nH]c2=O)c([N+](=O)[O-])cc1C#N,8.95%
13,Cc1ccc(N(Cc2ccco2)C(=O)c2cccc(S(=O)(=O)N(C)C)c2)cc1,-21.5%
14,CCOc1ccc(NC(=O)CN(C)C(=O)c2cccnc2Sc2ccc(C)c(C)c2)cc1OCC,0.0885%
15,CCOC(=O)/C(N=Nc1c(Br)cc(Br)cc1Br)=C(\C)O,6.47%
16,Cn1c(SCc2ccc(C#N)cc2)nnc1-c1ccccc1,-29%
17,Cc1ccccc1CNC(=O)CN(c1cccc([N+](=O)[O-])c1)S(C)(=O)=O,6.08%
18,O=C(/C=C/c1ccccc1)Nc1ccc(NC(=O)c2cccs2)cc1,6.8%
19,COc1cccc(OCC(O)CN2CCN(c3ccc(Cl)cc3)CC2)c1 (centres unmarked),-71.9%
20,Clc1ccc(-n2cccc2CN2CCc3c([nH]c4ccccc34)C2c2ccccn2)nc1 (centres unmarked),-77%
21,COC(=O)[C@H](CCSC)NC(=O)NCc1cccs1,20.6%

row,Structure (SMILES),"hERG current change (%, negative = inhibition) at 10uM"
1,Cc1cc(C)cc(NC(=O)[C@@H](NC(=O)c2ccco2)C(C)C)c1,5.62%
2,NC(=O)CC(NC(=O)Cc1cccc2ccccc12)c1ccc(NCCN2CCCCC2)c([N+](=O)[O-])c1 (centres unmarked),7.38%
3,CCN(CC)C(=O)/C(=C\c1ccc(Br)cc1)NC(=O)c1ccccc1OC,-27.3%
4,COC(=O)Cc1ccc(NC(=O)c2ccc3c(c2)C(=O)N(Cc2ccco2)C3=O)cc1,-2.43%
5,O=C1CCCN1CCCNC(=S)Nc1ccc(Br)cc1Cl,-2.97%
6,C#CCOCCOCCOCCNc1nc(N2CCN(C(=O)Cn3cc(CCC[NH+]=C(N)N)nn3)CC2)nc(N2CCN(C(=O)[C@H](CCCC[NH3+])n3cc(CCCC)nn3)CC2)n1.[Cl-],7.39%
7,Cl.Fc1ccc(C(c2nnnn2C2CCCC2)N2CCN(Cc3ccncc3)CC2)cc1 (centres unmarked),-24.8%
8,N#CC1(NC(=O)COC(=O)c2cc([N+](=O)[O-])ccc2N2CCOCC2)CCCCC1,-55.3%
9,COc1ccc(Cn2c(N)c(C#N)c3nc4ccccc4nc32)cc1,11.2%
10,CCCCN(CC)C(=O)C1CCC(=O)N(c2ccc(OC)cc2)C1c1ccc(OC)c(OC)c1 (centres unmarked),-10.2%
11,CCOC(=O)c1cnc2c(C)cc(Cl)cc2c1NCCCN1CCOCC1,1.44%
12,CC(C)N(Cc1ccc(F)cc1)C(=O)c1cc2ccccc2oc1=O,19.5%
13,CSc1ncccc1C(=O)OCC(=O)c1ccc(S(=O)(=O)N2CCCCC2)cc1,23.5%
14,O=C(Cn1cnc2ccccc21)Nc1ccc(C(=O)O)cc1.O=C(O)C(=O)O,-71.4%
15,Cn1c(=O)c2c(nc(CN3CCN(C(=O)c4ccco4)CC3)n2CCCc2ccccc2)n(C)c1=O,-68.5%
16,O=Nc1ccc(NOC(=O)c2ccccc2)cc1,5.89%
17,CC(C)(C)c1cc(NC(=O)c2ccc(OC3CCCC3)cc2)no1,14.2%
18,CCOc1ccc2nc(N3CCC(C(=O)N4CCN(c5ncccn5)CC4)CC3)sc2c1,-13.4%
19,CCc1c(C)nc2ncnn2c1N1CCC(C(=O)NCc2cccs2)CC1,-44.4%
20,COc1ccc(N(CC(=O)NCc2ccc(Cl)cc2)S(=O)(=O)c2c(C)n[nH]c2C)cc1,-57.4%
21,Cc1ccc2cc3cc(C(=O)NCCCN4CCCC4=O)oc3nc2c1,2.4%

row,Structure (SMILES),"hERG current change (%, negative = inhibition) at 10uM"
1,Cc1ccc(OCC(=O)N2CCN(C(=O)c3cccnc3)CC2)cc1,-4.29%
2,COc1ccc(CNC(=O)c2cc(=O)c3cc(C)cc(C)c3o2)cc1,2.04%
3,COC(=O)c1ccncc1C(=O)Nc1ccc(Oc2ncc(C(F)(F)F)cc2Cl)cc1,-5.09%
4,COc1ccc(-c2csc(NC(=O)c3ccc(S(=O)(=O)N4CCc5ccccc5C4)cc3)n2)c(OC)c1,23%
5,O=C(c1ccc2ccccc2n1)N1CCN(c2ccccc2O)CC1,-0.197%
6,COc1ccc(C(=O)OCC(=O)NC2CC2)cc1S(=O)(=O)N(C)Cc1ccccc1,-53.8%
7,CCN(CC)CCC(c1ccc2c(c1)OCO2)c1c(OC)cc(OC)c2ccc(=O)oc12 (centres unmarked),-46.2%
8,O=C(NCc1cccc(Br)c1)c1cc(-c2ccccc2)nn1CC1CC(c2cccnc2)=NO1 (centres unmarked),-62.8%
9,Cc1ccccc1N1C(=O)C(Oc2ccc(Cl)cc2)C1CNCCCOC(C)C (centres unmarked),-53.4%
10,Clc1ccccc1-c1nnc2sc(-c3ccco3)nn12,-21.8%
11,CSc1ncccc1C(=O)OCC(=O)Nc1cc(C(F)(F)F)ccc1N1CCOCC1,-20.2%
12,COc1ccc(N2CCN(C(=O)CNC(=O)Cc3ccccc3)CC2)cc1,-13.3%
13,COc1cccc(SCc2noc(C(=O)NCCCN3CCOCC3)c2C(=O)NCCCN2CCOCC2)c1,-4.2%
14,CS(=O)(=O)N1CCCC(C(=O)NCCCN2CCC(Cc3ccccc3)CC2)C1 (centres unmarked),-33.5%
15,O=[N+]([O-])c1ccc(Oc2c(F)c(F)nc(N3CCCC3)c2F)cc1,-19.7%
16,CCOc1ccc(NC(=O)CN(C)S(=O)(=O)c2ccc3c(c2)CCC(=O)N3)cc1,-41.3%
17,CCN(CC)S(=O)(=O)c1ccc(O)c(C(=O)OCC(=O)N2CCCC2)c1,11.4%
18,CCOC(=O)c1cc2c(=O)n3ccccc3nc2n(C(C)C)c1=NC(=O)c1ccncc1,-67.5%
19,Cc1ccc(C)c(N=Cc2c(O)c3ccccc3oc2=O)c1,16.3%
20,O=C(CCN1CCCC1=O)NC1CCCc2c1cnn2-c1ccc(F)cc1F (centres unmarked),-2.54%

# Reference: paper PMC4336329 (PLoS ONE, 2015)
